This is an account of results in ChEMBL document CHEMBL3988442, “University of Dundee, Small-Polar-MMV Screening Library” (2021).

Common to all, as to design: scale not given: direction of the effect not stated beside the values
Test [1] deals with Protein translocase subunit SecA (Escherichia coli (strain K12)) (UniProt P10408). Kind of test: Assay to Identify E. coli SecA ATPase Inhibitors. The format is functional. To be noted: 30 µM.
Test [2] deals with T1, Ubiquitin-activating enzyme e1, putative (Leishmania donovani (strain BPK282A1)) (UniProt E9BSI1).
T1 sequence (whole entry): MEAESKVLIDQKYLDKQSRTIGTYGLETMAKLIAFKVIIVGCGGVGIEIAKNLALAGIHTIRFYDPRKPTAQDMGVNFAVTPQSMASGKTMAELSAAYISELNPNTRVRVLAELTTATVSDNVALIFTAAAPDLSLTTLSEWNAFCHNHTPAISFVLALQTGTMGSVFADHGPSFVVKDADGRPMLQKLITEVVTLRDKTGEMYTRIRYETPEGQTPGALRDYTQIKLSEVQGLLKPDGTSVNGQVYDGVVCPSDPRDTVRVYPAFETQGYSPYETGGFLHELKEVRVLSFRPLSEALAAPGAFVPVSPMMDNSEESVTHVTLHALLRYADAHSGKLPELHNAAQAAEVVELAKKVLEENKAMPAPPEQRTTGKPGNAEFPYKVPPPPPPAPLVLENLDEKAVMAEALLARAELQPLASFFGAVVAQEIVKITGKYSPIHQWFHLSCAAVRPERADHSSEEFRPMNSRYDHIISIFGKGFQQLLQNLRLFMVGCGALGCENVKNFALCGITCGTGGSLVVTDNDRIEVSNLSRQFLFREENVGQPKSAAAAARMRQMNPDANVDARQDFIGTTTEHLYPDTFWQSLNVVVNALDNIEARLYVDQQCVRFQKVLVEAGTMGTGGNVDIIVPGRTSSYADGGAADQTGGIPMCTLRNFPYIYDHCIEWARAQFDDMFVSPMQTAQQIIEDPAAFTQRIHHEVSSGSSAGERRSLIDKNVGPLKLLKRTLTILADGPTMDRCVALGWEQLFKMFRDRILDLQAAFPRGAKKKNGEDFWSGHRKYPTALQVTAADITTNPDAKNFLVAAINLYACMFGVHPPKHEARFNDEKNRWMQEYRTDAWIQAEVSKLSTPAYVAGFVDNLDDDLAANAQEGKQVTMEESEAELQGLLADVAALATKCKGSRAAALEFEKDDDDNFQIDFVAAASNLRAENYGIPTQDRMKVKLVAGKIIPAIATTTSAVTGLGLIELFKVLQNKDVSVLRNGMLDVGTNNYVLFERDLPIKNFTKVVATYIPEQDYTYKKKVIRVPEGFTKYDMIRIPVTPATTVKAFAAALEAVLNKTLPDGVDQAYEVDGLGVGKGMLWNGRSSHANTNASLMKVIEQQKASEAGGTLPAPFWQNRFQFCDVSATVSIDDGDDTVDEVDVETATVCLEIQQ
As to the kind of experiment: Leishmania donovani Ubiquitin Activating Enzyme (LdE1). It is filed as functional. As to conditions: 30 µM.

The target in test [3] is AMP-activated protein kinase, AMPK (Homo sapiens) (UniProt P54646+O43741+P54619+Q9UGJ0+Q9Y478+Q13131+Q9UGI9). As to the kind of experiment: AMP-dependent Kinase enzyme assay. An in vitro enzyme assay that detects ADP turnover that is directly proportional to AMPK activity. This uses naive AMPK that is activated during the assay with MK-8722. The format is functional. As to conditions: 30 µM.

Test [4] deals with Sialic acid-binding Ig-like lectin 9 (Homo sapiens) (UniProt Q9Y336). Kind of test: Hs-Siglec9 ALPHAscreen SOP 20170721. As to conditions: 10 µM. (Bead proximity is the source of the signal in Alpha formats.)
Test [5] deals with Trypanosoma cruzi. As to the kind of experiment: Trypanosoma cruzi phosphomannomutase and mannose-1-phosphate guanylyltransferase assay. The format is functional. As to conditions: 10 µM.
Test [6] deals with T2, Arginase-2, mitochondrial (Homo sapiens) (UniProt P78540).
T2 sequence (whole entry): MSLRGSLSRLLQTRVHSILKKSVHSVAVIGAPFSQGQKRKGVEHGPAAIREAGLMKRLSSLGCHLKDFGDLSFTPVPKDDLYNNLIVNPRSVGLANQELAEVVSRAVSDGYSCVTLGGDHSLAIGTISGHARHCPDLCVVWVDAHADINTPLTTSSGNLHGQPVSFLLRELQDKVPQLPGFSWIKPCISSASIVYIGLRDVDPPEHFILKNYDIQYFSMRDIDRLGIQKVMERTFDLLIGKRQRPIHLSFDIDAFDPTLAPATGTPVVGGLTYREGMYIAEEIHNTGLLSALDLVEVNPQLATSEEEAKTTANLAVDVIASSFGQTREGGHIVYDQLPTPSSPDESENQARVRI
Kind of test: in vitro enzyme assay to detect the production of urea directly proportional to the activity of Arginase II. Note: in the data most compounds retested in dose-response had high values. To be noted: 33.3 µM. It is filed as functional.

Test [7] addresses T3, Proteasome subunit beta (Trypanosoma cruzi) (UniProt O96673).
T3 sequence (whole entry): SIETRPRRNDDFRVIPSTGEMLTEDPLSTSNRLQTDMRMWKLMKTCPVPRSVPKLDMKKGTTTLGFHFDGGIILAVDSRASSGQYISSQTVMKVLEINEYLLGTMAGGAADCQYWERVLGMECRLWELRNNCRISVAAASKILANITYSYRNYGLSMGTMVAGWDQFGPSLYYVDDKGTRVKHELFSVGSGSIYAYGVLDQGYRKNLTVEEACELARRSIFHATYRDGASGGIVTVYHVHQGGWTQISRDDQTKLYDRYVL
Kind of test: Trypanosoma cruzi proteasome chymotrypsin-like activity (TcProtChymo) assay. Note: in the data most compounds retested in dose-response had high values. It is filed as functional. To be noted: 9.37 µM.

The species named for test [8] is Homo sapiens. Kind of test: To identify inhibition of the IFN signalling (Jak-Stat) pathway via expression of an eGFP reporter gene under the control of an IFN-stimulated response element (ISRE) containing MxA promoter. The format is functional. As to conditions: 30 µM. (In general: In a reporter assay the amount or activity of a reporter protein is the signal.)

Test [9] addresses T4, Tyrosyl-tRNA synthetase, putative (Trypanosoma cruzi (strain CL Brener)) (UniProt Q4DSP6).
T4 sequence (whole entry): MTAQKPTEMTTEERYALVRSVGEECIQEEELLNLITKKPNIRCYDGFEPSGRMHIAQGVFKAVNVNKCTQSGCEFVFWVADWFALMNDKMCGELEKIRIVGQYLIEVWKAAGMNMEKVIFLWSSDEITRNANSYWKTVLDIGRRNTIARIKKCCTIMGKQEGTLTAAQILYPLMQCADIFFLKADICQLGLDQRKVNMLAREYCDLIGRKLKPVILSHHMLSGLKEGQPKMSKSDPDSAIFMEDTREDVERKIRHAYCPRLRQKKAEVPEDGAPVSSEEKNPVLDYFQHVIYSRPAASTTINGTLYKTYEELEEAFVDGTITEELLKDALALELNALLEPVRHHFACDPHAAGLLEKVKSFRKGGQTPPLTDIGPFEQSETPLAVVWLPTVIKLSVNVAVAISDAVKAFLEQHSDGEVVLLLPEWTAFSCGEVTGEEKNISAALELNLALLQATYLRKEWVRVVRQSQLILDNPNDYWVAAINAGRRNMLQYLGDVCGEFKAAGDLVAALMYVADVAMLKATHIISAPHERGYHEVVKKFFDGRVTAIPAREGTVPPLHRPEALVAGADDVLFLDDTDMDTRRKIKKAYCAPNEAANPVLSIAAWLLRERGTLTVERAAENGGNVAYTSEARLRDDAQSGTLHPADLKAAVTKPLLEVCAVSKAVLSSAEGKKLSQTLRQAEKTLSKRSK
Kind of test: Trypanosoma cruzi tyrosyl tRNA synthetase (TcYRS) _High Tyrosine SOP. Note: in the data most compounds retested in dose-response had high values. As to conditions: 30 µM. The format is functional.

Test [10] concerns the target T4, Tyrosyl-tRNA synthetase, putative (Trypanosoma cruzi (strain CL Brener)). As to the kind of experiment: Trypanosoma cruzi tyrosyl tRNA synthetase (TcYRS) SOP. It is filed as functional. To be noted: 30 µM.
Test [11] has as its target Chromo domain-containing protein 1 (Saccharomyces cerevisiae (strain ATCC 204508 / S288c) (Baker's yeast)) (UniProt P32657). As to the kind of experiment: ScCHD-1 Enzyme Inhibition Assay. Note: in the data most compounds retested in dose-response had high values. The format is functional. To be noted: 30 µM.

SMILES strings stand for the structures. For some assays here: Results with a measured potency or affinity are listed apart.

Chain of Chromo domain-containing protein 1 (Saccharomyces cerevisiae (strain ATCC 204508 / S288c) (Baker's yeast)) (P32657 whole entry, the tested form may be a part): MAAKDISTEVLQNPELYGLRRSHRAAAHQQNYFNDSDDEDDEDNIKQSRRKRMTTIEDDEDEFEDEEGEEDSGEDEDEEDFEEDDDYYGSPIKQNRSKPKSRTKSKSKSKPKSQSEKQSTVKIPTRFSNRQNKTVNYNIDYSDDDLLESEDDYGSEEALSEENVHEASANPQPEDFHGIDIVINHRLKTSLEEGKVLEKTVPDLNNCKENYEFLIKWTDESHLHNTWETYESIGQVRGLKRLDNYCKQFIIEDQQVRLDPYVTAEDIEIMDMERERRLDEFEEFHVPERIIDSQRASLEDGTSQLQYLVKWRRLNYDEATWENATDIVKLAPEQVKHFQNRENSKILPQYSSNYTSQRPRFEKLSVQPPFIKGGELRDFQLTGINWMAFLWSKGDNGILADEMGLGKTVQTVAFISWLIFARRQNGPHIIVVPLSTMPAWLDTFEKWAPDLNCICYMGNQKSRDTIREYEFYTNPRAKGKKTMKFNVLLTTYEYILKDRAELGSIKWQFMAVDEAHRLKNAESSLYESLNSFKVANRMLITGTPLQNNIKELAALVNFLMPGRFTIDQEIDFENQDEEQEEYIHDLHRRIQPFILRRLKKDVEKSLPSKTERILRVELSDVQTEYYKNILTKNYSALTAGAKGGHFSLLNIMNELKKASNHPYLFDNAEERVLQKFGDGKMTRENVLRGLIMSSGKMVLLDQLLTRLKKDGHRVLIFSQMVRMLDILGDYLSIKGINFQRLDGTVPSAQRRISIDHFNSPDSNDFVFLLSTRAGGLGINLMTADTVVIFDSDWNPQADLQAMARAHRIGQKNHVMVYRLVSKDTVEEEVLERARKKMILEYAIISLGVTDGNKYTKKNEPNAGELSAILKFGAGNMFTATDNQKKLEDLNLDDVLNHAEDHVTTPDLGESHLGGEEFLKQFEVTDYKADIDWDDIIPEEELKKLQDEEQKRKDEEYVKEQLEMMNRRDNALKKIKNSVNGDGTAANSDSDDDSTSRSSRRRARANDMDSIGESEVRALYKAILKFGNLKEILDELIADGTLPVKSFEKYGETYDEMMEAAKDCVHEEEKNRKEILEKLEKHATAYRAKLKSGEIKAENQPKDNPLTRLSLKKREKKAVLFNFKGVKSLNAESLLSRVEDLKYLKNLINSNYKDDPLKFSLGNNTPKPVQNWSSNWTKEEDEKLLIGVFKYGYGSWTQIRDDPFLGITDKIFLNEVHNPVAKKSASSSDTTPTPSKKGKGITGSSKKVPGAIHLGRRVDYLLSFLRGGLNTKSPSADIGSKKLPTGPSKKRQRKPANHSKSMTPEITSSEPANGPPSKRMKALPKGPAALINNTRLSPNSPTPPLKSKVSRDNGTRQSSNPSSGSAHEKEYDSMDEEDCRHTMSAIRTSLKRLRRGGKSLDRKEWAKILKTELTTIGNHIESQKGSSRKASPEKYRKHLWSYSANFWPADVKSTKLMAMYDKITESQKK
Chain of Protein translocase subunit SecA (Escherichia coli (strain K12)) (P10408 whole entry): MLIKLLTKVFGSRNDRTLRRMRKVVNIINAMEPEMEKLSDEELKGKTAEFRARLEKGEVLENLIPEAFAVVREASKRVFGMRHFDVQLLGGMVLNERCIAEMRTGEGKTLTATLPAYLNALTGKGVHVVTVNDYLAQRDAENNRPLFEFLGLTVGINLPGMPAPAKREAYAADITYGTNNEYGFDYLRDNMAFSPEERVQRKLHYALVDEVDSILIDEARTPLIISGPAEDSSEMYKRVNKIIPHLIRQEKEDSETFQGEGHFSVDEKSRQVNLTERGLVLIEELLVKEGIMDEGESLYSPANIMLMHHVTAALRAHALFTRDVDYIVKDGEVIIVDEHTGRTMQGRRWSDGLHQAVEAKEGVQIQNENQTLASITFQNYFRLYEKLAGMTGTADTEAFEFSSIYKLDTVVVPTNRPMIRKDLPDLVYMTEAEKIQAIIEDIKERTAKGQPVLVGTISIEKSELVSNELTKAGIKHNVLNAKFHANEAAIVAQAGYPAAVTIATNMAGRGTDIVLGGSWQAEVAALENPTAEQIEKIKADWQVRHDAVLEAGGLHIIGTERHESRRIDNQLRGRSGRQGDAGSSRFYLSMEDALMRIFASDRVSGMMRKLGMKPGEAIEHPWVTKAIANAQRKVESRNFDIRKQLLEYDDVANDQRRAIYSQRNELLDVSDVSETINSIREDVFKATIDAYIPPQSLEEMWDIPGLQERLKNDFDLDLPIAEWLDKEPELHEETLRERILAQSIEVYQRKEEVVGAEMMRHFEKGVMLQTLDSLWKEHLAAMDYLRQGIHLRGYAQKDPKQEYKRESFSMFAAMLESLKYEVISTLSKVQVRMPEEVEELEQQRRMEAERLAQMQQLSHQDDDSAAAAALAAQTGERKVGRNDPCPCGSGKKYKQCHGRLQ
Chain of Sialic acid-binding Ig-like lectin 9 (Homo sapiens) (Q9Y336 whole entry): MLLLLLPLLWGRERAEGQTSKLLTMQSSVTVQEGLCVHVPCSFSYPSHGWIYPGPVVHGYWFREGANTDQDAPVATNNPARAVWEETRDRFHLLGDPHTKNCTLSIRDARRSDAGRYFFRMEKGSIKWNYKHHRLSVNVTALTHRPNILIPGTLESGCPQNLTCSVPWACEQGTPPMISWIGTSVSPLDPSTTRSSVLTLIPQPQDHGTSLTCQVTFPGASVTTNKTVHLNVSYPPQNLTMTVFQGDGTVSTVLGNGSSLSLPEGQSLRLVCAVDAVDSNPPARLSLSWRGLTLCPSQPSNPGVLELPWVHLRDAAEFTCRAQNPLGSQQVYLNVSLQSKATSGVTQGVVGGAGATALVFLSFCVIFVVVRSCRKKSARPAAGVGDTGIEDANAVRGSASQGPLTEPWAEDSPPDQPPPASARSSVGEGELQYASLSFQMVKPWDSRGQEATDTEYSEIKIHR

On to `Cn1ccnc1CN1CCC2(CC1)CC(NC(=O)c1ccccn1)CO2` (stereo not given), for which the Percent Effect in test [1] was -1.87%; in test [2], 20.8%; in [3], -1.66%; in test [4] it was -10.3%; in test [5], 1.28%; in test [6], 3.23%. The Percent Effect was 9.4% in test [7]; 0.302% in [8]; -20.1% in test [9]; 16.7% in test [10]; -10.2% in [11].

As for `CCn1cc(CN2CCCN(C(=O)c3sccc3C#N)CC2)cn1`, the Percent Effect was -4.12% in [1]; 2.53% in test [2]; -2.86% in test [3]; -2.29% in test [4]; -1.04% in test [5]; -1.14% in test [6]. Moreover, the Percent Effect in [7] is -7.94%; in test [8] it was -14%; in test [9], 2.46%; in test [10], 3.8%; in test [11], 4.04%.

Consider `COC[C@@]12CCO[C@@H]1CCN(C(=O)COc1ccccc1OC)C2`, for which the Percent Effect in test [1] was 0.312%; in test [2] it was 8.22%; in [3] it was -2.94%; in test [4] it was 5.31%; in [5], -4.76%; in test [6] it was -2.4%. In addition, the Percent Effect in [7] is 17.2%; in [8], 3.04%; in [9], 5.21%; in test [10] it was 11.1%; in test [11], -3.51%.

`O=C(CCCNc1ncccn1)N1CCCC(n2cccn2)C1` (stereo not given): the Percent Effect in [1] was -7.67%; in test [2], -1.27%; in [3] it was 0.0579%; in test [4] it was -1.81%; in test [5], -3.18%; in test [6], -4.52%. Further, the Percent Effect in test [7] was 2.23%; in test [8] it was 14.1%; in test [9] it was -3.12%; in test [10] it was -2.53%; in [11], -14.1%.

Take `CCN1CC2(CC1=O)CN(Cc1cnn(C)c1)CCN(C(=O)C(C)C)C2` (stereo not given): the Percent Effect in test [1] was -6.68%; in [2] it was 5.41%; in [3], 0.933%; in test [4] it was -1.78%; in [5], -1.17%; in [6], -1.67%. For the same compound, the Percent Effect was determined as 7.52% in test [7]; 8.39% in test [8]; 7.92% in test [9]; 6.1% in test [10]; 2.63% in [11].

For the compound `Cc1nccn1-c1cccc(C2CCCN(C3CCCCC3)C2)n1` (stereo not given), the Percent Effect is -7.63% in test [1]; -4.05% in [2]; 3.56% in [3]; -0.877% in test [4]; 2.17% in test [5]; 4.41% in test [6]. Besides, the Percent Effect in test [7] was 14.8%; in test [8], 2.91%; in test [9] it was 22.6%; in test [10], 27.3%; in [11], -10.9%.

For the compound `Cc1ccccc1OCCC(=O)OC(C)C(=O)Nc1sccc1C(N)=O` (stereo not given), the Percent Effect in test [1] was -2.66%; in test [2], -2.7%; in [3] it was 6.19%; in test [4], -3.07%; in test [5] it was -9.09%; in [6] it was -10.2%. The Percent Effect in test [7] is 8.33%; in test [8], 44.8%; in test [9], -15.1%; in test [10], -16.1%; in test [11], 15.1%.

As to `CCCn1ccc2ccc(NC(=O)N(C)CCOC)cc21`, the Percent Effect was -1.73% in test [1]; -10.5% in [2]; -6.25% in test [3]; 4.31% in [4]; -4.58% in test [5]; 1.18% in [6]. The Percent Effect in test [7] was 9.3%; in [8] it was -9.53%; in test [9] it was 1.06%; in test [10], 5.2%; in [11], -2.86%.

With `c1ccc(-n2ccnc2)c(CNCC2CNc3ccnn3C2)c1` (stereo not given), the Percent Effect in test [1] is -2.24%; in [2] it was 18.2%; in [3], -5.79%; in [4], 12.2%; in test [5] it was 7.68%; in test [6], 1.07%. Besides, the Percent Effect is 2.53% in test [7]; 17.5% in test [8]; 5.83% in test [9]; 21.9% in [10]; -7.36% in test [11].

With `Cc1cc2n(n1)CC(CNC1CCN(c3ccc(F)cc3)CC1)CN2` (stereo not given), the Percent Effect in test [1] was -2.69%; in [2] it was 8.11%; in test [3] it was -9.27%; in [4], 18.6%; in test [5] it was 6.35%; in [6], 15.1%. Further, the Percent Effect in [7] is -0.0858%; in [8], -21.8%; in test [9], 1.07%; in [10] it was 18.5%; in [11] it was -6.89%.
